For assay [1], the system named is Zika virus NS2B-NS3 protease (unlinked complex). Nature of the assay: Primary screen GU Rhodamine qHTS for Zika virus inhibitors: Unlinked NS2B-NS3 protease assay (AID 1347159). Also: nearly all actives have a fitted effect of over 60% in size. An outline of the steps:
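Percent inhibition came from the 15-min rise in Rhodamine110 fluorescence (1.5 microM substrate, ~15% conversion), normalized to no-inhibitor and no-enzyme wells and Hill-fitted. Unlinked protease, 25 nM, pH 8.0 Tris buffer; compounds up to 114 microM, 15-min preincubation.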
A general note: qHTS replaces the single test concentration by a dilution series.

The test system of assay [2] is Zika virus NS2B-NS3 protease (linked construct). Nature of the assay: Primary screen NINDS Rhodamine qHTS for Zika virus inhibitors (AID 1347160). Also: nearly all actives have a fitted effect of over 55% in size. Summed up:
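Rhodamine110-peptide cleavage (1.5 µM substrate) by 25 nM linked NS2B-NS3 enzyme at pH 8.0 (Tris, Tween 20), after 15 min RT preincubation with compounds; 15-min fluorescence change normalized to controls and Hill-fitted.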

These results are taken from PubChem BioAssay (NCATS).

Results filed as inconclusive are left out. Unmarked numbers belong to inactive results. Activity calls are given as the source filed them. Calls follow the shape of the dose curve; as a rule, active = well fitted inhibition curve with a large enough effect; inconclusive = small, poorly fitted or top-dose-only effect; inactive = no such curve, though single readings can be large or run the other way.
% is scaled to controls: 0 for no effect and ±100 for the full control effect; potency is read from the fitted curve at half-maximal effect.

As for `COc1cc(C2c3cc(O)c(OC)cc3CC(CO)C2CO)ccc1O` (configuration not stated), the Potency entry in assay [1] and in assay [2] was “inactive” in each case.

With `C/C=C(\C)C(=O)O[C@@H]1CC2[C@@H](CC=C3C[C@@H](O[C@H]4C[C@H](OC)[C@H](O[C@H]5C[C@H](OC)[C@H](O[C@H]6C[C@H](OC)[C@H](O[C@H]7C[C@@H](OC)[C@H](O[C@@H]8O[C@H](CO)[C@@H](O)[C@H](O)[C@H]8O)[C@@H](C)O7)[C@@H](C)O6)[C@@H](C)O5)[C@@H](C)O4)CC[C@@]32C)[C@@]2(O)CC[C@H](C(C)=O)[C@@]12C` (some centres not stated), the values for the activity change, negative = inhibition in assay [1] and in assay [2] were 20.3% [at 19.1 µM] and 1.97% [at 10.7 µM], respectively.

With `O=C(O)CCc1cc2ccoc2cc1O[C@@H]1O[C@H](CO[C@@H]2OC[C@](O)(CO)[C@H]2O)[C@@H](O)[C@H](O)[C@H]1O`, the Potency result in assay [1] and in assay [2] was “inactive” each time.

For the compound `CCC(C)(O)C(O)C(=O)OCc1ccc(O[C@@H]2O[C@H](CO)[C@@H](O)[C@H](O)[C@H]2O)c(OC)c1` (some centres not stated), the Potency result in assay [1] and in assay [2] was “inactive” in each case.

On to `OCCc1ccc(O[C@@H]2O[C@H](CO)[C@@H](O)[C@H](O)[C@H]2O)c(O)c1`, for which the Potency result in assay [1] and in assay [2] was “inactive” each time.

Regarding `C[C@]12CCC[C@](C)(C(=O)O)C1CCC13C=C(CO)C(CCC12)C3` (some centres not stated), the Potency entry in assay [1] and in assay [2] was “inactive” each time.

Regarding `Nc1nc(CC(=O)Nc2ccc(CCNCC(O)c3ccccc3)cc2)cs1` (configuration not stated), the Potency result in assay [1] and in assay [2] was “inactive” each time.

Turning to `CN1C(=O)c2ccccc2-n2c(nc3ccccc3c2=O)/C1=C/c1ccccc1`, the Potency entry in assay [1] and in assay [2] was “inactive” throughout.

Take `CC(=O)OC1C(O)C(C)=C(CCC(C)CC(=O)O)C2(C)CCCC(C)(C)C12` (configuration not stated): the Potency result in assay [1] and in assay [2] was “inactive” throughout.

Consider `C[C@@H]1CC[C@]2(C(=O)O)CC[C@]3(C)C(=CCC4[C@]5(C)C(CC[C@]43C)C(C)(C)[C@@H](O)[C@H](O)[C@@H]5O)C2[C@]1(C)O` (some centres not stated), for which the Potency result in assay [1] and in assay [2] was “inactive” in each case.

As for `CC(=O)c1c(O)cc2c(c1C)C(=O)CC(O)C2` (configuration not stated), the Potency result in assay [1] and in assay [2] was “inactive” throughout.

On to `CC(C)(O)C1=CCC23COC(C2)C(O)(C(=O)O)CCC13` (configuration not stated), for which the Potency result in assay [1] and in assay [2] was “inactive” throughout.

Consider `CC(=O)NC(CCC(=O)O)C(=O)NCCc1ccc(O)cc1` (configuration not stated), for which the Potency entry in assay [1] and in assay [2] was “inactive” each time.

As for `C=C1CCC2(OC1)OC1CC3C4CC=C5CC(O)CC(O[C@@H]6OC[C@@H](O)[C@H](O)[C@H]6O)C5(C)C4CCC3(C)C1(O)C2C` (some centres not stated), the Potency entry in assay [1] and in assay [2] was “inactive” each time.

On to `CNC(=O)Nc1ccc(OC)c(NC(=O)NC(=O)c2cc(F)c(F)cc2Cl)c1`, for which the Potency entry in assay [1] and in assay [2] was “inactive” in each case.

`C[C@]1(OC(=O)/C=C/c2ccccc2)C[C@H](O)[C@]2(O)C=CO[C@@H](O[C@@H]3O[C@H](CO)[C@@H](O)[C@H](O)[C@H]3O)C12` (some centres not stated): the Potency entry in assay [1] and in assay [2] was “inactive” each time.

Regarding `COc1cc(NC(=O)c2ccccn2)ccc1Cl`, the Potency entry in assay [1] and in assay [2] was “inactive” each time.

Turning to `COc1c(C(CC(C)C)OC(C)=O)ccc(Oc2c(O)cc(C)cc2/C=C/C(C)=O)c1C(=O)O` (configuration not stated), the Potency in assay [1] is 7.08 µM (active); in assay [2] it was 11.2 µM (active).

Consider `C[C@@H]1CC[C@H]2C(C)(C)[C@H](O)[C@H](O)C[C@]2(C)[C@@]12Cc1c(O)cc3c(c1O2)CNC3=O`, for which the Potency result in assay [1] and in assay [2] was “inactive” throughout.

`COc1ccc2c(c1)O[C@H](O[C@@H]1O[C@H](CO)[C@@H](O)[C@H](O)[C@H]1O)C(=O)N2`: the Potency entry in assay [1] and in assay [2] was “inactive” each time.

In the case of `C[C@@H]1C(=O)O[C@H]2CC34[C@H]5C[C@@H](C(C)(C)C)C36[C@@H](OC(=O)[C@@H]6O)OC4(C(=O)O5)[C@]21O` (some centres not stated), the Potency entry in assay [1] and in assay [2] was “inactive” throughout.

For the compound `CC(C)c1nc(N(C)S(C)(=O)=O)nc(-c2ccc(F)cc2)c1/C=C/[C@@H](O)C[C@@H](O)CC(=O)O`, the Potency entry in assay [1] and in assay [2] was “inactive” in each case.

With `O=C(O)Cc1nn(Cc2nc3cc(C(F)(F)F)ccc3s2)c(=O)c2nccnc12`, the Potency entry in assay [1] and in assay [2] was “inactive” in each case.

In the case of `CC1(C)CC2C3=CCC4C5(C)CCC(OC6OC(C(=O)O)C(O)C(O)C6OC6OC(CO)C(O)C(O)C6OC6OC(CO)C(O)C(O)C6O)C(C)(CO)C5CCC4(C)C3(C)CCC2(C)C(OC2OCC(O)C(OC3OC(CO)C(O)C(O)C3O)C2O)C1O` (configuration not stated), the figures for the activity change, negative = inhibition in assay [1] and in assay [2] were 8.97% [at 19.1 µM] and -17% [at 10.7 µM], respectively.

As to `COc1cc(C)c(C(=O)O[C@H]2[C@@H](O)[C@H](n3ccc(=O)[nH]c3=O)O[C@@H]2CO)c(OC)c1`, the Potency entry in assay [1] and in assay [2] was “inactive” in each case.

On to `Cc1c(CN(C)C(=O)/C=C/c2cnc3c(c2)CCC(=O)N3)oc2ccccc12`, for which the Potency entry in assay [1] and in assay [2] was “inactive” throughout.

`N#CCc1ccc(O)cc1O[C@@H]1O[C@H](CO)[C@@H](O)[C@H](O)[C@H]1O`: the Potency entry in assay [1] and in assay [2] was “inactive” in each case.

Turning to `CCNC(=O)CCC/C=C\C[C@@H]1[C@@H](/C=C/C(O)CCc2ccccc2)[C@@H](O)C[C@@H]1O` (some centres not stated), the Potency result in assay [1] and in assay [2] was “inactive” each time.

For `CCCC1=CC2=C(CO1)C(=O)C(C)(OC(=O)c1c(C)cc(OC)cc1O)C(O)C2` (configuration not stated), the Potency entry in assay [1] and in assay [2] was “inactive” in each case.

Take `Cc1coc2c1CC1OC1(C)CCC1OC1(C)C2` (configuration not stated): the Potency result in assay [1] and in assay [2] was “inactive” in each case.

Regarding `Clc1ccc2c(c1)C1=NCCN1c1c(-c3noc(C4CC4)n3)ncn1-2`, the Potency entry in assay [1] and in assay [2] was “inactive” each time.
